Screening results as filed in PubChem.
Giardia FBPA inh: qHTS Assay for Inhibitors of Fructose-1,6-bisphosphate Aldolase from Giardia Lamblia. purified Giardia FBPA. Potency, µM (highest dose often 59.6 µM), inactives show at the highest dose activity, negative = inhibition, usual class: inhibitors. 290,000 compounds, 0.71% hits. AID 2451, 2010; further: potency means the concentration at half of the fitted maximal effect; on the % scale 0 is the no-effect control and ±100 the full control effect; nearly all actives have a fitted effect of over 55% in size
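40 nM FBPA preincubated 10 min at RT with compound (up to 57.5 uM final), then substrate plus GAPDH/TPI/NAD/arsenate coupling and diaphorase/resazurin added. Fluorescence read after 20 min at RT, 525/598 nm.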
LmPK inhibitor: qHTS Assay for Inhibitors of Leishmania Mexicana Pyruvate Kinase (LmPK). Q27686. Potency, µM (doses to about 57.5 µM), without a hit: at the top dose activity change, negative = inhibition, usual class: inhibitors. 290,000 compounds, 0.37% hits. purified LmPK, Kinase-Glo ATP luminescence, 1 h; further: potency means the concentration at half of the fitted maximal effect; on the % scale 0 is the no-effect control and ±100 the full control effect
Target sequence (Q27686 whole entry, looked up): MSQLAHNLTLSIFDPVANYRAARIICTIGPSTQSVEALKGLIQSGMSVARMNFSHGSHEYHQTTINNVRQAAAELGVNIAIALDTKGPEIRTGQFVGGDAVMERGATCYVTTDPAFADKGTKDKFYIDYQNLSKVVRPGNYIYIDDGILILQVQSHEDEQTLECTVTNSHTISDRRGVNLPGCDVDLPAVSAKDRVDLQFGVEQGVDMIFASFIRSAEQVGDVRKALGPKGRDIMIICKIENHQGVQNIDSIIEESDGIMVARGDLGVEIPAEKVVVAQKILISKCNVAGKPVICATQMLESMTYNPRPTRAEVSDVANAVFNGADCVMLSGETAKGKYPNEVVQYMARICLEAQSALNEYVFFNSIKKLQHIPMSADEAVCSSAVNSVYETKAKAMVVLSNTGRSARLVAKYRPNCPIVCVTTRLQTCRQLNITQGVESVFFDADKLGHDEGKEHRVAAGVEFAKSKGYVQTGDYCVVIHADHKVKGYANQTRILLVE
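Screened at intermediate enzyme activity to detect both inhibitors and activators: LmPK at 0.1 nM, with a 0.5 nM enzyme column as activation reference. PEP 0.5 mM, ADP 0.1 mM; ATP detected by luminescence after 1 h.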
RE007 growth inh: qHTS Assay for Inhibitors of the HIV-1 protein Vpr; S. pombe RE007 Vpr strain, BacTiter-Glo ATP luminescence, 24 h; Potency, µM (top dose mostly 92.2 µM), without a hit: top-dose activity change, negative = less growth, actives largely listed as inhibitors; 360,000 compounds, 0.21% hits; AID 651644, 2012; active means well fitted falling curve with a large enough effect; inconclusive means small, poorly fitted or top-dose-only effect; inactive means no such curve, though single readings can be large or run the other way; further: potency means the concentration at half of the fitted maximal effect; on the % scale 0 is the no-effect control and ±100 the full control effect; nearly all actives have a fitted effect of over 50% in size
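Fission yeast strain RE007, carrying one chromosomally integrated HIV-1 vpr copy, was seeded at OD 0.01 in PMG+AL medium with 23 nL pinned compound. After 24 h at 30 °C and 99% humidity, viability was read by BacTiter-Glo luminescence.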
Shiga toxin inh: A qHTS for Small Molecule Inhibitors of Shiga Toxin | Vero cells, Shiga toxin protein synthesis inhibition reporter | inhibition, % at 38.7 µM | 290,000 compounds, 9.2% hits | AID 2315, 2010; in the data active means inhibition mostly above about 28%, no sharp cut-off; inactive means mostly below about 43%; further: 0% is about no effect
CHX counter: Cycloheximide Counterscreen for Small Molecule Inhibitors of Shiga Toxin. 300,000 compounds, 12% hits. AID 2314, 2010. max response, %. cell reporter, cycloheximide protein synthesis inhibition counterscreen; in the data active means max response mostly above about 13%, no sharp cut-off; inactive means mostly below about 14%; further: read at 38.3 µM for the half of the compounds with a filed dose; 0% is about no effect
TbPYK inhibitor: qHTS of Trypanosoma Brucei Inhibitors; pyruvate kinase (Trypanosoma brucei), Q57TT1; TbPYK enzyme, Kinase-Glo Plus ATP luminescence, 45 min; Potency, µM (highest dose often 76.8 µM), without a hit: at the highest dose activity, negative = inhibition, actives largely listed as inhibitors; 410,000 compounds, 0.12% hits; further: potency means the concentration at half of the fitted maximal effect; on the % scale 0 is the no-effect control and ±100 the full control effect; nearly all actives have a fitted effect of over 50% in size
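Assay buffer: 50 mM TEA pH 7.2, 100 mM KCl, 10 mM MgCl2, 0.05% BSA, 0.01% Tween-20. Pyruvate kinase from T. brucei plus substrate met compound, then ADP (130 uM final). Luminescence was read post 45 min RT.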
The depositor's hits bear a star; ? = inconclusive; nt = no result given; [ ] = another dose, or the depositor's remark. This excerpt belongs to a sample that is enriched for hits. Unless noted, the call rests on the fitted dose curve; in most records, active means well fitted curve in the direction sought with a large enough effect; inconclusive means small, poorly fitted or top-dose-only effect, or another doubt; inactive means no such curve, though single readings can be large; an effect the other way counts as inactive or inconclusive.

SMILES | Giardia FBPA inh | LmPK inhibitor | RE007 growth inh | Shiga toxin inh | CHX counter | TbPYK inhibitor
Cc1nc2ccccc2cc1OCc1ccc(Cl)cc1 | 9% | -3% | -18% | 101* | 54* | -12%
COc1ccc(NC(=O)c2ocnc2C)cc1OC | 4% | -12% | 4% | 11 | 12 | -3%
Clc1cccc(Cl)c1CNCCCSc1ncccn1 | ? | -4% | -21% | 9 | 7.1* | 2%
Cc1ccc(C=Nc2ccccc2C(N)=O)cc1 | ? | 16% | -3% | 71* | 47* | -2%
O=C(N/N=C/c1ccc([N+](=O)[O-])o1)c1ccc(NS(=O)(=O)c2cccs2)cc1 | -7% | 5% | 6% | -9 | -1 | -6%
CCOC(=O)C1=C(C(=O)OCC)N(Cc2ccccc2)CCC1=O | nt | nt | -12% | nt | nt | -3%
Clc1nc2ccccc2cc1/C=N/Nc1nc2ccccc2[nH]1 | 5% | -24% | 1% | 21 | 41* | -5%
Clc1ccc(-c2nnc(-c3ccco3)o2)cc1 | 1% | -13% | ? | 91* | 42* | 1%
CCCCn1cnc2cc(C)c(C)cc21 | 1% | 2% | 2% | 21 | -3 | -6%
O=C(CCc1cn(Cc2ccccc2F)c2ccccc12)NCc1ccc(Cl)cc1 | nt | nt | nt | nt | nt | 3%
CN(C(=O)COC(=O)c1cccnc1Nc1cccc(C(F)(F)F)c1)C1CCS(=O)(=O)C1 (stereo not given) | 3% | 4% | -18% | -6 | -3 | 12%
O=C1c2ccccc2C(=O)N1CCCCNc1ccccc1 | nt | nt | 10% | nt | nt | -5%
COC(=O)c1ccc(-c2ccc(/C=N/NC(=O)CC3(C)OCCCO3)o2)cc1 | -3% | -8% | 2% | 43* | 36* | -9%
COC(=O)CN1C(=O)C(C)(C)c2cc(S(=O)(=O)Nc3ccc(Br)cc3F)ccc21 | nt | nt | nt | nt | nt | 2%
CN(C)C(CNc1ncnc2sccc12)c1ccccc1 (stereo not given) | 3% | 2% | 5% | 3 | -1 | -8%
COCCNC(=O)CSc1cn(CC(=O)N2CCCCCC2)c2ccccc12 | nt | nt | nt | nt | nt | -12%
CCN(Cc1ccccc1)S(=O)(=O)c1ccc(-c2coc(C)n2)cc1 | nt | nt | nt | nt | nt | 4%
O=C(c1cc(-c2ccc(F)cc2)on1)N1CCCCCC1 | 5% | -3% | 1% | 115* | 46* | 8%
CCOc1ccc(C2C(C#N)=C(N)N3C(=C2C#N)Sc2ccccc23)cc1 (stereo not given) | -7% | 5% | -13% | 65* | 26* | -34%
COC(=O)c1c(-c2cccnc2)csc1NC(=O)c1ccc2c(c1)OCO2 | -1% | 6% | -23% | 70* | 37* | ?
Oc1cccc(-c2nc3ccccc3s2)c1 | -7% | -16% | ? | 43* | 24* | ?
Cc1ccc(OCC(=O)NC(=S)Nc2ccccn2)c(Br)c1 | nt | -24% | -19% | 83* | 28* | 4%
Cc1ccc(Cn2c(C)c3cnn(CC(=O)NCCc4ccc(Cl)cc4)c(=O)c3c2C)cc1 | nt | nt | nt | nt | nt | -3%
O=c1[nH]c(N/N=C/c2ccc(O)cc2)nc2ccccc12 | -3% | -16% | 14% | 64* | 36* | -10%
O=C(COc1ccc(C(=O)NCC2CCCO2)cc1)Nc1cccc(C(F)(F)F)c1 (stereo not given) | nt | nt | 3% | nt | nt | 0%
SMILES | Giardia FBPA inh | LmPK inhibitor | RE007 growth inh | Shiga toxin inh | CHX counter | TbPYK inhibitor
CN(C)c1cc(-c2cccc(C(F)(F)F)c2)oc(=O)c1Cl | nt | nt | 12% | nt | nt | 0%
CCCn1nnc(NC(=O)c2cccc(Cl)c2)n1 | nt | -8% | -13% | 128 | 35 | 0%
CCOC(=O)c1cn2nc(Oc3cccc(F)c3)ccc2n1 | 0% | 0% | 9% | 49 | 31* | 3%
NS(=O)(=O)c1ccc(NC(=O)Cn2nc(C(=O)O)c3ccccc3c2=O)cc1 | 3% | 4% | -10% | -13 | -4 | 0%
CC(=O)NC(=S)Nc1ccc(NC(=O)c2cccs2)cc1 | -4% | -5% | 10% | 32* | 28* | -7%
CO[C@@]1(NC(=O)CSC(F)F)C(=O)N2C(C(=O)O)=C(CSc3nnnn3CCO)CO[C@@H]21 | nt | nt | nt | nt | nt | -9%
CC(=O)N1N=C(c2ccccc2)CC1c1ccccc1 (stereo not given) | 11% | -6% | -12% | -11 | 1 | 6%
CN(CC(=O)Nc1cccc(C(F)(F)F)c1)Cc1ccccc1 | -4% | 2% | -8% | 14 | 4 | 14%
COC(=O)c1ccc(OCC(=O)c2cccc(OC)c2)cc1 | -11% | 3% | 22% | 65* | 43* | 0%
Cc1nonc1OCCN1CCN(c2ccc([N+](=O)[O-])cc2)CC1 | -2% | 4% | 6% | 19 | 20* | 3%
O=C(CN1CCN(S(=O)(=O)c2ccc(Br)cc2)CC1)Nc1ccccc1F | -6% | 3% | -9% | -11 | -1 | 1%
CNS(=O)(=O)/C=C/c1ccccc1 | 2% | -1% | -1% | 12 | 7 | 5%
CCc1ccc(NC(=O)c2ccc(F)c(S(=O)(=O)N3CCN(c4cc(C)ccc4C)CC3)c2)cc1 | nt | nt | nt | nt | nt | -6%
CCN(CC)CCCNC1=C(Cl)C(=O)c2ccccc2C1=O | 18% | -6% | ? | 30 | 2 | -6%
O=C(O)/C=C/c1cnc2ccccc2n1 | 0% | 0% | -4% | -5 | -3 | -1%
Cc1onc(C(=O)NCCc2ccccc2)c1[N+](=O)[O-] | -4% | 0% | 11% | 48 | 14 | 5%
Cc1ccccc1C(=O)NNC(=O)/C=C\C(=O)O | -18% | 3% | 6% | 83* | 38* | -11%
Cc1ccc(C)c(C(C)NC(=O)c2ccc(Br)o2)c1 (stereo not given) | -4% | 3% | 20% | 25 | -1 | -24%
CC1CCN(c2nc3ccccc3nc2SCC(=O)Nc2ccccc2C(C)C)CC1 | nt | nt | nt | nt | nt | 2%
Cc1cc([N+](=O)[O-])ccc1NC(=O)CN1C2CCC1CC(NC(=O)NC13CC4CC(CC(C4)C1)C3)C2 (stereo not given) | -5% | 5% | -5% | -7 | -4 | -2%
O=C(CSc1n[nH]c(=O)[nH]c1=O)N/N=C/c1ccccc1 | -11% | -1% | 5% | -4 | -4 | -7%
O=C(c1ccco1)N1CCN(Cc2ccc(F)cc2Cl)CC1 | 5% | 0% | -4% | nt | 50* | 2%
Cc1ccc(Nc2nc(-c3ccc(F)cc3)cs2)nc1 | -18% | 2% | -19% | 77* | 53* | 5%
CCOC(=O)c1nc(Nc2ccc(OC)cc2)c2ccccc2n1 | -6% | 6% | -1% | 47* | 24* | -8%
Cc1ccc(-n2nc(C)c3c2OC(N)=C(C#N)C3c2ccc(C)o2)cc1 (stereo not given) | ? | -5% | 7% | 92* | 48* | -7%
Fc1ccc2nc3[nH]c4ccccc4c3nc2c1 | -11% | -13% | -17% | 62* | 44* | 0%
Cc1ccc(Nc2nc(/N=C/N(C)C)n[nH]2)cc1C | 0% | -7% | 2% | 86* | 51* | -1%
